The values that follow come from ChEMBL document CHEMBL4888484, “Replenishing the malaria drug discovery pipeline: Screening and hit evaluation of the MMV Hit Generation Library 1 (HGL1) against asexual blood stage Plasmodium falciparum ,using a nano luciferase reporter read-out” (2022).

Each structure is given as a SMILES string. Hit rate of the full screen: of about 150,000 compounds, about 540 (0.36%) showed an effect of 50% or more. What follows is part of a selection rich in strong results, with near analogues and random picks from the rest.

As usually defined, the % Inhibition is the relative decrease from the control value, in per cent.

The subject of this assay is Plasmodium falciparum. Kind of assay: Primary screen in NF54 nanoGlo assay, in single point, at 2uM, 72h; a lower Z score goes with more inhibition. Type of assay: functional, Erythrocyte. The following applies: timepoint 72 hour.
Turning to `COc1ccnc(CN2CCC[C@H](c3nc(-c4ccccc4)c[nH]3)C2)c1OC`, the “% Inhibition” value came out at 69% and the Z score is -7.6.
As for `CCn1cc(C(=O)Nc2ccc(OCCN3CC[C@H](C)C3)cc2)cn1`, the “% Inhibition” value is recorded as 5% and the Z score was -0.92.
Regarding `COc1cccc([C@H]2CC(O)=Nc3c2ncn3-c2cccnc2)c1OC(C)C`, the “% Inhibition” value stood at 28% and the Z score was -3.13.
The matching figures for `Cc1ccc(CNC(=O)[C@]2(C)CCC(=O)N2CCCc2ccccc2)cc1`: -16% and 1.5.
On to `COc1ccc(CCc2nc(NC(=O)[C@H]3CC(=O)N(C)C3)n[nH]2)cc1OC`, for which the “% Inhibition” value is given as 15% and the Z score came to -2.27.
The corresponding values for `COc1ccc(C(=O)CN2C=CCC=C2c2nc(-c3ccc(Cl)cc3)cs2)cc1` are 75% and -6.73.
`Cc1nn(C(C)(C)C)c2nc(C3CC3)cc(C(=O)N(C)c3ccccc3)c12`: the “% Inhibition” value is 55% and the Z score is on record as -8.04.
Regarding `CC(=O)N[C@@H]1CN(Cc2nccn2Cc2ccccc2)C[C@H]1c1nccn1C`, the “% Inhibition” value worked out at 30% and the Z score was -1.12.
The corresponding values for `O=C(CC(F)(F)F)N1CCC[C@H](Oc2ncccn2)C1` are 14% and -1.95.
The corresponding values for `Fc1ccc([C@@H]2CCN2CCn2cc(Cl)cn2)cc1` are 12% and -1.59.
The matching figures for `CC(C)c1cc(=O)[nH]c(-n2nc(C3CC3)cc2NC(=O)Cc2ccc(Cl)cc2)n1`: 74% and -12.5.
`CN1CCN(S(=O)(=O)N[C@@H](CO)c2ccc(F)cc2)CC1`: the “% Inhibition” value is recorded as -12% and the Z score amounted to 2.47.
The corresponding values for `Cc1ccc(N2C(=O)C[C@]3(CC3(c3ccccc3)c3ccccc3)C2=O)cc1` are 73% and -0.64.
The corresponding values for `COc1cccc(Cl)c1CN[C@H]1CCCc2occc21` are -24% and 2.8.
Regarding `CN(C)c1ccc(C(=O)Nc2ccccc2-c2cn3c(n2)CCCC3)nn1`, the “% Inhibition” value turned out to be -10% and the Z score was 1.93.
The matching figures for `CC1(C2CC2)CCN(C(=O)c2csnn2)CC1`: 2% and -0.37.
Consider `Cc1cc(C)cc(OC[C@@H](O)CNC(C)(C)CC(C)(C)C)c1`, for which the “% Inhibition” value is recorded as -3% and the Z score amounted to 0.43.
With `Cc1cccc(OC2CN([C@@H](C)CCN(C)C)C2)c1`, the “% Inhibition” value was -19% and the Z score came to 2.04.
As to `Cc1ccccc1C(=O)N1C(C(=O)NC(C)c2ccccc2)COC12CCN(C(=O)CC(C)(C)C)CC2` (stereo not drawn), the “% Inhibition” value is -5% and the Z score came out at 0.47.
The matching figures for `CCc1nc2ccccc2c(C(=O)N2CCN(c3cc(OC)ncn3)CC2)c1C`: -13% and 1.69.
Take `O=S(=O)(NC1CCc2ccc(Cl)cc21)[C@H]1COC[C@@H]1O` (stereo partly drawn): the “% Inhibition” value is -11% and the Z score is listed as 1.47.
The matching figures for `CCC1=Nc2ccccc2N=C(NC(=O)CN2CCN(C)CC2)[C@H]1c1ccccc1`: -6% and 0.93.
On to `Cc1cnccc1NCCNCc1cccc(O)c1Cl`, for which the “% Inhibition” value worked out at 88% and the Z score is -13.09.
The corresponding values for `Cc1ccc(S(=O)(=O)c2c(NC(=O)c3ccco3)n(C3CCCCC3)c3nc4ccccc4nc23)cc1` are -11% and 1.85.
The corresponding values for `CC(=O)Nc1ccc2nc(N3CCC(C(=O)NC4CC4)CC3)cc(C)c2c1` are 8% and -1.23.
`COc1ccc(C(=O)N[C@H]2CCN(c3cc(-c4ccc(Cl)cc4)n[nH]3)C2)c(C)c1`: the “% Inhibition” value turned out to be -20% and the Z score was 2.
Take `C[C@H](Oc1ccccc1F)c1nnc2n1CCCC2`: the “% Inhibition” value is on record as -9% and the Z score is reported as 1.39.
For `Cc1c(NC[C@H](C)c2ccccc2)cnn1C`, the “% Inhibition” value is given as -3% and the Z score is listed as 0.4.
The matching figures for `COc1ccccc1OCC(=O)Nc1cc(C)nn1-c1nc2c(c(=O)[nH]1)CCC2`: 1% and -0.14.
The corresponding values for `NC(=O)CN1CCC(Nc2nc3ccccc3n2CCO)CC1` are -7% and 1.08.
The matching figures for `CNc1nc(N2C[C@H](C)[C@@](O)(C3CC3)C2)nc2c1CCC2`: 100% and -0.11.
As to `O=S(=O)(CCCOc1ccccc1)NC[C@H]1CCCN1c1ccccc1`, the “% Inhibition” value was -13% and the Z score is on record as 2.45.
The corresponding values for `C[C@H](Nc1nc(N(C)C)nc2ccccc12)c1ccccc1` are -5% and 0.67.
The matching figures for `C[C@H](NC(=O)C1=NN(C)C(=O)CC1)c1ccc2c(c1)OCCO2`: -13% and 1.49.
The matching figures for `O=C(Cn1nc(-n2cccn2)ccc1=O)NCc1ccco1`: -7% and 1.27.
For the compound `Cn1cccc1CN[C@H]1CCOc2ccc(F)cc21`, the “% Inhibition” value was determined as -10% and the Z score is 1.36.
The matching figures for `NC(=O)CO[C@H]1CCOC[C@H]1NC(=O)c1ccc(Oc2ccccc2)o1`: 4% and -0.64.
The corresponding values for `COCCN1CCC[C@@]2(CCN(Cc3cnn(-c4ccc(Cl)cc4)c3)C2)C1` are -9% and 1.21.
The corresponding values for `c1ccc([C@@H]2CN(C3CC3)CC3(CCN(Cc4ccccn4)CC3)C2)cc1` are -10% and 1.74.
Turning to `O=C(NCc1cccnc1)c1coc(CN(Cc2ccccc2)Cc2ccccc2C(F)(F)F)n1`, the “% Inhibition” value amounted to 0% and the Z score is 0.02.
The matching figures for `Cc1nn(-c2nc3ccccc3[nH]2)c2c1[C@@H](c1cccnc1)CC(=O)N2`: 68% and -14.32.
On to `Cc1c([C@@H](NCc2ncccc2O)C(C)C)oc2ccccc12`, for which the “% Inhibition” value was determined as 97% and the Z score was -8.67.
The corresponding values for `CC(C)(C)c1cc(CN2CCC3(CC2)[C@H](O)C[C@@H]3O)n[nH]1` are -1% and 0.15.
The matching figures for `COc1ccccc1CNc1nc2[nH]c3c(c(=O)n2n1)CCCC3`: 8% and -0.7.
